For 60 compounds, cytotoxicity call results are on record in the antibiotic and cytotoxicity screens of Wong et al. (2023).

Screen size: about 39,000 compounds; about 3,300 (8.5%) were called active. For the sample, actives were picked, then their nearest neighbours and some compounds at random.

The subject of this assay is HepG2. In words: cytotoxicity call (relative viability < 0.9). To be noted: 10 µM.
For `CCc1nc2ccccc2nc1CC`, the cytotoxicity call was “inactive”.
The entry for `COc1ccc2c(C)cc(=O)oc2c1` is “inactive”; for `C[C@H](CO)N1C[C@H](C)[C@@H](CN(C)Cc2ccc(C(=O)Nc3ccccc3N)cc2)Oc2c(NC(=O)Nc3ccccc3)cccc2C1=O` it is “inactive”.
The entry for `Cc1ccc(S(=O)(=O)Nc2ccc3c(c2)C(=O)N([C@H](C)CO)C[C@H](C)[C@H](CN(C)C(=O)Nc2ccc4c(c2)OCO4)OCCCC[C@H](C)O3)cc1` is “active”.
The result for `C[C@H](CO)N1C[C@H](C)[C@H](CN(C)C(=O)c2ccccc2)OCCCC[C@H](C)Oc2ccc(NC(=O)Nc3cccc4ccccc34)cc2C1=O` reads “inactive”.
As to `Nc1ccccc1C(=O)N1CCOCC1`, the cytotoxicity call is “inactive”.
The entry for `C[C@H]1CN([C@@H](C)CO)C(=O)Cc2cc(NC(=O)C3CCCCC3)ccc2O[C@@H]1CN(C)Cc1ccc(C(F)(F)F)cc1` is “active”; for `C[n+]1cc2c3c(ccc2c2ccc4cc5c(cc4c21)OCO5)OCO3.[Cl-]` it is “active”; for `C[C@@H]1CCCCO[C@@H](CN(C)C(=O)NC2CCCCC2)[C@H](C)CN([C@H](C)CO)C(=O)c2cc(NS(=O)(=O)c3ccc(F)cc3)ccc2O1` it is “inactive”.
The result for `COc1ccccc1CNC(=O)C[C@H]1C[C@@H]2c3cc(NC(=O)C4CCOCC4)ccc3O[C@@H]2[C@@H](CO)O1` reads “inactive”.
Regarding `C[C@@H]1CN([C@H](C)CO)C(=O)Cc2cc(NC(=O)Nc3ccccc3)ccc2O[C@@H]1CN(C)Cc1ccc(Cl)c(Cl)c1`, the cytotoxicity call is “active”.
The result for `CCCNC(=O)N1C[C@@H](O)COC[C@@H]2O[C@@H](CC(=O)NCc3ccncn3)CC[C@H]21` reads “inactive”; that for `COc1ccc(S(=O)(=O)Nc2ccc3c(c2)C(=O)N([C@H](C)CO)C[C@H](C)[C@H](CN(C)C(=O)Nc2c(C)noc2C)OCCCC[C@@H](C)O3)cc1`, “inactive”.
On to `C[C@H]1CN([C@@H](C)CO)C(=O)c2cccc(NC(=O)c3nc4ccccc4s3)c2O[C@@H]1CN(C)Cc1ccc(C(=O)Nc2ccccc2N)cc1`, for which the cytotoxicity call was “inactive”.
The result for `COc1ccc(CNC(=O)C[C@@H]2C[C@@H]3c4cc(NC(=O)NC5CCCC5)ccc4O[C@@H]3[C@H](CO)O2)cc1` reads “inactive”; that for `Cc1ccc(S(=O)(=O)Nc2ccc3c(c2)CC(=O)N([C@H](C)CO)C[C@@H](C)[C@@H](CN(C)Cc2ccncc2)O3)cc1`, “active”; that for `C[C@H]1CN([C@@H](C)CO)C(=O)Cc2cc(NC(=O)NC3CCCCC3)ccc2O[C@H]1CN(C)Cc1ccc(C(F)(F)F)cc1`, “active”.
The entry for `COc1ccc(S(=O)(=O)N(C)C[C@@H]2Oc3ccc(NS(=O)(=O)c4cccs4)cc3C(=O)N([C@H](C)CO)C[C@@H]2C)cc1` is “active”; for `C[C@H](CO)N1C[C@H](C)[C@H](CN(C)Cc2ccc(Cl)c(Cl)c2)OCCCC[C@H](C)Oc2ccc(NC(=O)c3ccccc3)cc2C1=O` it is “inactive”; for `CC(C)C[C@@H](N)C(=O)N[C@H]1C(=O)N[C@@H](CC(N)=O)C(=O)N[C@H]2C(=O)N[C@H]3C(=O)N[C@H](C(=O)N[C@H](C(=O)O)c4cc(O)cc(O)c4-c4cc3ccc4O)[C@H](O)c3ccc(c(Cl)c3)Oc3cc2cc(c3O[C@@H]2O[C@H](CO)[C@@H](O)[C@H](O)[C@H]2O[C@H]2C[C@](C)(N)[C@H](O)[C@H](C)O2)Oc2ccc(cc2Cl)[C@H]1O` it is “inactive”.
The entry for `C[C@H]1CCCCO[C@@H](CN(C)Cc2ccccc2)[C@@H](C)CN([C@@H](C)CO)C(=O)c2cc(NC(=O)c3ccccc3)ccc2O1` is “inactive”; for `COc1cccc(-c2ccc3c(c2)O[C@H](CN(C)C(=O)C2CCC2)[C@H](C)CN([C@H](C)CO)S3(=O)=O)c1` it is “inactive”; for `COc1ccc(S(=O)(=O)N(C)C[C@H]2Oc3c(NC(=O)NC(C)C)cccc3C(=O)N([C@H](C)CO)C[C@@H]2C)cc1` it is “inactive”.
For the compound `Cc1cn(-c2cc(NC(=O)c3ccc(C)c(Nc4nccc(-c5cnccn5)n4)c3)cc(C(F)(F)F)c2)cn1`, the cytotoxicity call is “inactive”.
The result for `C[C@@H]1CN([C@H](C)CO)C(=O)c2cccc(NC(=O)CCCCCC(=O)Nc3ccccc3N)c2O[C@H]1CN(C)Cc1ccccc1` reads “inactive”; that for `COc1ccc(OC)c(S(=O)(=O)N2[C@@H]3CC[C@@H](C3)[C@H]2c2nc3cccc(OCc4ccccc4)c3[nH]2)c1`, “inactive”.
The result for `Cc1nc(-c2ccc(Cl)cc2)c(-c2ccccc2)s1` reads “active”; that for `C[C@H]1CN([C@@H](C)CO)C(=O)Cc2cc(NS(C)(=O)=O)ccc2O[C@@H]1CN(C)S(=O)(=O)c1cccs1`, “inactive”.
The result for `C[C@@H]1CN([C@H](C)CO)C(=O)CCCn2cc(nn2)CO[C@H]1CN(C)C(=O)Nc1cccc(C(F)(F)F)c1` reads “inactive”.
On to `COc1ccc(C#Cc2ccc3c(c2)O[C@@H](CN(C)C(=O)c2ccccn2)[C@H](C)CN([C@H](C)CO)S3(=O)=O)cc1`, for which the cytotoxicity call was “inactive”.
The entry for `Cc1noc(C)c1NC(=O)Nc1ccc2c(c1)C(=O)N([C@H](C)CO)C[C@H](C)[C@H](CN(C)Cc1ccc3c(c1)OCO3)OCCCC[C@@H](C)O2` is “inactive”.
The result for `CC(C)N1C[C@H](C)[C@@H](CN(C)Cc2ccc(Oc3ccccc3)cc2)Oc2c(NC(=O)C3CCNCC3)cccc2C1=O` reads “active”; that for `Cc1ccc2sc(N(CCCN(C)C)C(=O)c3ccc(S(=O)(=O)N(C)C4CCCCC4)cc3)nc2c1C`, “active”.
The entry for `C[C@@H]1CCCCO[C@@H](CN(C)C(=O)NC2CCCCC2)[C@H](C)CN([C@@H](C)CO)C(=O)c2cc(NC(=O)Nc3ccc(C(F)(F)F)cc3)ccc2O1` is “inactive”.
Consider `COc1ccc(S(=O)(=O)Nc2ccc3c(c2)CC(=O)N([C@@H](C)CO)C[C@@H](C)[C@H](CN(C)S(=O)(=O)c2ccccc2)O3)cc1`, for which the cytotoxicity call is “inactive”.
For the compound `CCCNC(=O)N1C[C@H]2[C@@H](c3ccccc31)[C@H](CO)N2C(=O)CN1CCOCC1`, the cytotoxicity call was “inactive”.
The entry for `C[C@H](CO)N1C[C@H](C)[C@H](CN(C)C(=O)Nc2ccc(C(F)(F)F)cc2)OCCCC[C@H](C)Oc2ccc(NC(=O)c3ccncc3)cc2C1=O` is “inactive”; for `C[C@H](CO)N1C[C@H](C)[C@H](CN(C)Cc2ccc(F)cc2)Oc2ncc(C#Cc3cccnc3)cc2C1=O` it is “active”.
The result for `C[C@@H]1CN([C@@H](C)CO)C(=O)c2cc(C#Cc3ccccc3F)cnc2O[C@@H]1CN(C)S(=O)(=O)c1ccccc1` reads “inactive”; that for `Cc1ccc2nc(-c3ccc(/N=C\c4ccc[nH]4)cc3)sc2c1`, “active”; that for `O=C(COc1ccccc1)N1CCNC1=O`, “inactive”.
With `C[C@@H]1CN([C@H](C)CO)C(=O)c2cccc(NC(=O)c3ccncc3)c2O[C@H]1CN(C)C(=O)Nc1ccc2c(c1)OCO2`, the cytotoxicity call was “inactive”.
For the compound `C[C@@H]1CN([C@H](C)CO)C(=O)Cc2cc(NC(=O)Nc3ccc(C(F)(F)F)cc3)ccc2O[C@H]1CN(C)Cc1ccc(-c2ccccc2)cc1`, the cytotoxicity call is “active”.
In the case of `CC(C)CC#Cc1ccc2c(c1)O[C@@H](CN(C)C(=O)C1CCOCC1)[C@H](C)CN([C@H](C)CO)S2(=O)=O`, the cytotoxicity call is “inactive”.
The entry for `COc1ccc(S(=O)(=O)N(C)C[C@@H]2Oc3c(NC(=O)Nc4cccc5ccccc45)cccc3C(=O)N([C@@H](C)CO)C[C@H]2C)cc1` is “inactive”; for `C[C@@H]1CCCCO[C@@H](CN(C)C(=O)NC2CCCCC2)[C@H](C)CN([C@H](C)CO)C(=O)c2cc(NC(=O)Nc3cccc4ccccc34)ccc2O1` it is “inactive”.
The result for `COc1ccc(NC(=O)Nc2cccc3c2O[C@H](CN(C)C(=O)Nc2cccc4ccccc24)[C@@H](C)CN([C@@H](C)CO)C3=O)cc1` reads “inactive”; that for `COc1ccc(CN(C)C[C@H]2OCCCC[C@H](C)Oc3ccc(NC(=O)NC4CCCCC4)cc3C(=O)N([C@@H](C)CO)C[C@H]2C)cc1`, “active”.
The result for `C[C@@H]1CCCCO[C@@H](CN(C)Cc2ccc(C(F)(F)F)cc2)[C@H](C)CN([C@H](C)CO)C(=O)c2cc(NS(=O)(=O)c3ccc(F)cc3)ccc2O1` reads “inactive”.
For the compound `O=c1oc2c(O)c(O)cc3c(=O)oc4c(O)c(O)cc1c4c23`, the cytotoxicity call is “active”.
For the compound `COc1ccc(NC(=O)N(C)C[C@@H]2OCCCC[C@@H](C)Oc3ccc(NS(=O)(=O)c4cccs4)cc3C(=O)N([C@@H](C)CO)C[C@H]2C)cc1`, the cytotoxicity call was “inactive”.
The entry for `C[C@@H]1CN([C@H](C)CO)C(=O)c2cc(NC(=O)Nc3ccccc3)ccc2O[C@@H]1CN(C)S(=O)(=O)c1cn(C)cn1` is “inactive”; for `C[C@H](CO)N1C[C@H](C)[C@H](CN(C)C(=O)Nc2ccc(C(F)(F)F)cc2)OCCCC[C@H](C)Oc2ccc(N(C)C)cc2C1=O` it is “inactive”; for `CC(C)NC(=O)N(C)C[C@@H]1Oc2cc(C#Cc3cccc(F)c3)ccc2S(=O)(=O)N([C@H](C)CO)C[C@H]1C` it is “inactive”.
The result for `O=C(C[C@@H]1CC[C@@H]2[C@H](COC[C@H](O)CN2C(=O)Nc2ccc(Cl)cc2)O1)NC1Cc2ccccc2C1` reads “inactive”.
The entry for `C[C@@H]1CCCCO[C@H](CN(C)S(=O)(=O)c2ccccc2)[C@H](C)CN([C@@H](C)CO)C(=O)c2cc(NC(=O)C3CCCCC3)ccc2O1` is “inactive”; for `C[C@H]1CN([C@@H](C)CO)C(=O)Cc2cc(NC(=O)Nc3cccc4ccccc34)ccc2O[C@@H]1CN(C)Cc1ccc(-c2ccccc2)cc1` it is “inactive”.
For the compound `C[C@H](CO)N1C[C@H](C)[C@@H](CN(C)C(=O)c2ccccc2)OCCCC[C@H](C)Oc2ccc(NS(=O)(=O)c3ccccc3)cc2C1=O`, the cytotoxicity call was “inactive”.
The entry for `CO[C@@]12[C@H](COC(N)=O)C3=C(C(=O)C(C)=C(N)C3=O)N1C[C@@H]1N[C@@H]12` is “inactive”; for `C[C@H]1CCCCO[C@@H](CN(C)C(=O)NC2CCCCC2)[C@@H](C)CN([C@@H](C)CO)C(=O)c2cc(NC(=O)Nc3ccc(C(F)(F)F)cc3)ccc2O1` it is “active”.
